The list is not random: actives were taken first. Their share in the collection is about 2.4%.
NSD2 inh: blocks human histone methyltransferase NSD2; O96028; NSD2 peptide methylation, AlphaScreen, 120 min; inhibition, % at 12.5 µM; 0.54% of 310,000 active; AID 743445
miR-122 sensor: inhibitors of miR-122 in Huh7 cells; 0.3% of 340,000 active; Huh7 miR-122 Renilla luciferase sensor, 48 h; neutral wells = 0, positive control = 100; activation (reporter increase), % at 12.5 µM; AID 602342;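 active means mean replicate activation score at least 90 and every replicate individually at or above 90; inconclusive means only one of the two criteria met; inactive means neither criterion met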;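 further: higher luciferase means less miR-122 activity so hits act as miR-122 inhibitors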
Wnt bcat act: Wnt/beta-catenin pathway activation | Wnt/beta-catenin reporter cell assay, activator, plate reader | activation, % at 9.35 µM | 1.2% of 300,000 active | AID 743398; in the data active means activation above about 30%, passing the limit was not always enough; inconclusive means no clear call, values can overlap the other calls
DYRK1A inh: blocks rat Dyrk1A kinase activity; ADP-Glo luminescence, NFATc1 peptide; inhibition, % at 12.5 µM; Q63470; AID 504441; 0.43% of 310,000 active
MITF TRPM1 HTS: increases MITF-driven TRPM1 promoter luciferase signal | SK-MEL-5 TRPM1-promoter luciferase, 24 h; % of positive control, neutral wells = 0 | activation, % at 12.5 µM | 0.75% of 300,000 active;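 active means mean activation of at least 80% with every replicate also reaching 80%; inconclusive means mean reaches 80% but some replicate falls short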
INS-1E GSIS act: primary screen for activators of insulin secretion dependent on glucose, INS-1E cells, GLuc reporter luminescence; AID 743287; INS-1E GLuc reporter insulin secretion, 2-3 h; activation, % at 16.6 µM; 0.61% of 370,000 active;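 active means lowest replicate activation of at least 40%, so every replicate reaches that level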
Alpha artifact: counter-screen for NSD2 inhibitors: AlphaScreen artifacts; shares compounds with NSD2 inh; AlphaScreen artifact counterscreen, preloaded methylated H4 peptide; AC35, µM (titrated, usually from 10 µM); 9.4% of 1,500 active; AID 1053174; call rule not given here
A number is an active result; - = inactive; ? = inconclusive; . = no result shown. Unless noted, no stated cut-off is given here; in the data, active means inhibition above about 50%; inactive means the rest.

SMILES	NSD2 inh	miR-122 sensor	Wnt bcat act	DYRK1A inh	MITF TRPM1 HTS	INS-1E GSIS act	Alpha artifact
CC(=O)Nc1cccc(-c2nc3ccccc3s2)c1	-	-	-	-	-	.	.
O=C(Cc1csc(N2CCOCC2)n1)N/N=C/c1ccc(O)c(O)c1O	77	-	-	.	-	-	-
COc1ccc(/C(N)=N/OC(=O)/C=C/c2ccccc2)cc1	-	-	?	-	-	-	.
Cc1ccccc1Nc1nc(N)nc(CSc2nnc3sc4ccccc4n23)n1	66	-	.	-	.	.	-
O=[N+]([O-])c1ccccc1-c1ccc(C(=S)N2CCCC2)o1	65.0	-	-	-	-	-	-
Cc1noc(C)c1S(=O)(=O)N(C)C[C@H]1OCCCC[C@@H](C)Oc2ccc(NC(=O)NC3CCCCC3)cc2C(=O)N([C@@H](C)CO)C[C@H]1C	.	-	.	.	.	-	.
O=C1C(NS(=O)(=O)c2ccc(Br)cc2)=C(N2CCCCC2)C(=O)c2ccccc21	57.8	-	-	-	-	-	2.35µM
c1cc(SC2CCCCC2)cc(-c2nc3cnccn3c2NC2CCCCC2)c1	.	.	-	-	-	-	.
O=C(COc1ccccc1-c1ccccc1)N/N=C/c1cccc2ccccc12	-	-	.	-	-	.	.
C[C@H](CO)N1C[C@H](C)[C@H](CN(C)Cc2ccncc2)Oc2ccc(NC(=O)NC3CCCCC3)cc2C1=O	.	-	.	.	.	-	.
CCCC(C(=O)NC(C)(C)C)N(CC1CCCO1)C(=O)CNS(=O)(=O)c1ccc(F)cc1 (centres undefined)	83	-	-	-	-	-	-
CO[C@@H]1CN(C)C(=O)c2ccc(NC(=O)c3cc(C)on3)cc2OC[C@@H](C)N(CC2CC2)C[C@H]1C	.	.	.	.	.	-	.
Clc1ccc2nc3c4ccccc4cnn3c2c1	-	.	?	-	-	-	.
CC1(CC(=O)N/N=C/c2cc([N+](=O)[O-])c(O)cc2O)OCCO1	60	-	-	-	-	-	-
Cc1ccccc1NC(=S)Nc1cccc2cnccc12	104	-	-	-	-	-	-
Cc1ccc(NC(=O)CCn2c(=O)oc3ccccc32)cc1	55	-	-	-	-	.	-
COc1ccc(C=O)cc1Cn1cnc2c(cnn2C)c1=O	-	.	-	-	-	-	.
O=C(Nc1cc(S(=O)(=O)Nc2ccccc2F)ccc1Cl)c1ccc(F)cc1F	88.9	?	-	-	-	-	-
CCOc1c(O)ccc(/C=C2\SC(=S)NC2=O)c1[N+](=O)[O-]	53	.	-	-	-	-	-
Cc1cc(C)c(NC(=S)N(C)C)cc1C	55.5	.	-	-	.	.	-
Cc1ccc(C(=O)CSc2nsc(C)c2C#N)cc1	-	-	.	-	-	.	.
Cc1cccc(NC(=O)CCN2CCCCC2)c1	66	-	-	-	.	-	-
O=C([C@H]1[C@H](CO)[C@H]2Cn3c(ccc(C4=CCCC4)c3=O)[C@H]2N1Cc1nccs1)N1CCOCC1	.	.	.	.	.	-	.
CCCNC(=O)N1CC2(CN(C(=O)C3CCC3)C2)c2c([nH]c3cc(OC)ccc23)[C@H]1CO	.	.	.	.	.	-	.
CC(=O)N1CCn2c3c(c(=O)c4cc(C)ccc42)CCC31 (centres undefined)	97	-	-	-	-	.	-
SMILES	NSD2 inh	miR-122 sensor	Wnt bcat act	DYRK1A inh	MITF TRPM1 HTS	INS-1E GSIS act	Alpha artifact
O=C(NC1CCN(Cc2ccccc2)CC1)c1ccccc1	-	-	-	-	-	-	.
Cc1cc(C)cc(NC(=O)c2sc3nc(C)cc(C)c3c2N)c1	-	-	-	-	-	-	.
c1ccc(CN2CCN(c3nc(-c4ccccc4)nc(-n4ccnc4)n3)CC2)cc1	63	-	.	-	.	.	-
CCCSc1cc(NCCOC(=O)CCC)c([N+](=O)[O-])c2nonc12	-	-	.	-	-	-	.
CCCC12CN3CCN(CC(C3)/C1=N\NC(=O)c1ccc(F)cc1)C2	-	-	-	-	-	-	.
COc1ccc(C(c2c(C)[nH]n(-c3ccccc3)c2=O)c2c(C)[nH]n(-c3ccccc3)c2=O)cc1OC	98	-	-	-	-	-	-
CCc1cccc(NC(=O)CCCCCC2NC(=O)NC2C)c1 (centres undefined)	.	.	-	-	-	-	.
CNC(=O)CSc1nc2nn(-c3ccccc3)c(=O)c-2c2n1CCCCC2	-	-	-	-	-	-	.
CCC(=O)Nc1sc2c(c1C#N)CCC2	-	.	-	.	-	-	.
O=C(O)C[C@H]1C=C[C@@H](NC(=O)c2ccccc2F)[C@H](CO)O1	.	.	.	.	.	-	.
Cc1cc(C)c2c(N)c(C(=O)NC3CCCC3)sc2n1	-	-	-	-	-	-	.
CCCCN(CC)CCNC(=O)c1cc2c(-c3ccccc3F)nn(C)c2s1	86	-	-	-	-	-	-
O=C(C[C@H]1CC[C@@H]2[C@H](COC[C@@H](O)CN2Cc2cc(F)ccc2F)O1)N[C@H]1CCN(Cc2ccccc2)C1	.	-	.	.	.	-	.
COc1ccc(NC(=O)N(C)C[C@H]2Oc3c(NS(=O)(=O)c4cccs4)cccc3C(=O)N([C@H](C)CO)C[C@H]2C)cc1	.	-	.	.	.	-	.
CSc1ncccc1C(=O)Nc1nc2c(C)cccc2s1	104	.	.	-	-	-	-
N#Cc1c(SCC(=O)OCc2ccccc2)nsc1SCC(=O)OCc1ccccc1	126.0	-	.	-	.	-	-
Cc1cc(=O)[nH]c(COc2ccccc2)n1	54.7	-	.	-	-	-	-
CCN(CC)CCNC(=S)Nc1ccc2nc(N3CCCC3)cc(C)c2c1	65.9	-	-	-	-	-	-
COc1cc(N)c2ncccc2c1Br	152	.	-	-	-	-	-
COc1cc(/C=N/NC(=O)c2ccccc2O)ccc1OCC(=O)Nc1ccccc1	-	-	-	-	-	-	.
COC1=C(N)C(=O)c2nc(C)ccc2C1=O	189	-	-	-	.	-	-
CCN1CCN(c2nc(Nc3ccccc3F)nc(N)c2[N+](=O)[O-])CC1	-	-	-	-	.	-	.
COc1ccc(NC(=O)N(C)C[C@@H]2OCCCC[C@H](C)Oc3ccc(NS(C)(=O)=O)cc3C(=O)N([C@@H](C)CO)C[C@H]2C)cc1	.	.	.	.	.	-	.
N#C/C(=C\c1ccc(O)c(O)c1)C(=O)Nc1cccc2ncccc12	115	-	-	-	-	-	4.8µM
C[C@@H]1CN([C@@H](C)CO)C(=O)Cc2cc(NS(=O)(=O)c3cccs3)ccc2O[C@@H]1CN(C)Cc1ccncc1	.	-	.	.	.	-	.
COc1cc2c(cc1OC)-c1cc(NC3CCCCCCC3)nc(=O)n1CC2	-	-	.	-	-	.	.

Source: PubChem BioAssay
